PubChem BioAssay AID1159580 (chemical genetic matrix, 2015)
Among all 5,500 compounds or so, about 2,000 (36%) were called active. Roughly 18% stayed inconclusive and do not appear here. The list shows a part of the results. Values without a mark were called inactive. Cut-off read from the data, not from the text of the source: active = normalized growth mostly below about 0.91 (no sharp cut-off); inconclusive = no clear call, values can overlap the other calls; inactive = mostly above about 0.92.

Assay: chemical genetic growth profiling, strain panel (AID 1159580);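 note: tested at 20 µM; growth read once vehicle control cultures reached saturation at 30 °C; 1 = growth at the plate median or of vehicle wells; lower values mean less growth of the strain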
Settings: S. cerevisiae deletion strains, growth OD

Cc1csc(NC(=O)Nc2ccc(C(F)(F)F)cc2)c1
normalized growth (locus YAR019C, strain CDC15, stronger effect = lower value): 0.971 | normalized growth (locus YBL105C, strain PKC1, stronger effect = lower value): 0.98 | normalized growth (locus YBR135W, strain CKS1, stronger effect = lower value): 0.963 | normalized growth (locus YBR136W, strain MEC1, stronger effect = lower value): 0.98 | normalized growth (locus YBR160W, strain CDC28, stronger effect = lower value): 0.975 | normalized growth (locus YDL017W, strain CDC7, stronger effect = lower value): 0.977 | normalized growth (locus YDL028C, strain MPS1, stronger effect = lower value): 0.981 | normalized growth (locus YDL101C, strain DUN1, stronger effect = lower value): 1.02 | normalized growth (locus YDL108W, strain KIN28, stronger effect = lower value): 0.973 | normalized growth (locus YDL132W, strain cdc53, stronger effect = lower value): 0.97 | normalized growth (locus YDL214C, strain PRR2, stronger effect = lower value): 0.783 | normalized growth (locus YDR052C, strain DBF4, stronger effect = lower value): 0.989 | normalized growth (locus YDR054C, strain cdc34, stronger effect = lower value): 0.95 | normalized growth (locus YDR226W, strain ADK1, stronger effect = lower value): 0.975 | normalized growth (locus YDR477W, strain SNF1, stronger effect = lower value): 0.804 | normalized growth (locus YER123W, strain YCK3, stronger effect = lower value): 0.735 | normalized growth (locus YER133W, strain GLC7, stronger effect = lower value): 0.848 | normalized growth (locus YFL009W, strain cdc4, stronger effect = lower value): 0.97 | normalized growth (locus YFL029C, strain CAK1, stronger effect = lower value): 0.958 | normalized growth (locus YFR003C, strain YPI1, stronger effect = lower value): 0.972 | normalized growth (locus YFR019W, strain FAB1, stronger effect = lower value): 0.801 | normalized growth (locus YFR028C, strain CDC14, stronger effect = lower value): 0.951 | normalized growth (locus YGR040W, strain KSS1, stronger effect = lower value): 0.848 | normalized growth (locus YGR052W, strain FMP48, stronger effect = lower value): 0.946 | normalized growth (locus YGR092W, strain DBF2, stronger effect = lower value): 0.781 | normalized growth (locus YHR030C, strain SLT2, stronger effect = lower value): 0.891 | normalized growth (locus YHR079C, strain IRE1, stronger effect = lower value): 0.876 | normalized growth (locus YHR082C, strain KSP1, stronger effect = lower value): 0.893 | normalized growth (locus YHR205W, strain SCH9, stronger effect = lower value): 0.453 (active) | normalized growth (locus YIL147C, strain SLN1, stronger effect = lower value): 0.978 | normalized growth (locus YJL095W, strain BCK1, stronger effect = lower value): 0.896 | normalized growth (locus YJL128C, strain PBS2, stronger effect = lower value): 0.932 | normalized growth (locus YJL157C, strain FAR1, stronger effect = lower value): 0.718 | normalized growth (locus YJR016C, strain ILV3, stronger effect = lower value): 0.978 | normalized growth (locus YJR066W, strain TOR1 (second series), stronger effect = lower value): 0.848 | normalized growth (locus YJR066W, strain TOR1, stronger effect = lower value): 0.935 | normalized growth (locus YKL048C, strain ELM1, stronger effect = lower value): 0.928 | normalized growth (locus YKL067W, strain YNK1, stronger effect = lower value): 0.805 | normalized growth (locus YKL101W, strain HSL1, stronger effect = lower value): 0.821 | normalized growth (locus YKL193C, strain SDS22, stronger effect = lower value): 0.969 | normalized growth (locus YKL203C, strain TOR2, stronger effect = lower value): 0.907 | normalized growth (locus YLR113W, strain HOG1, stronger effect = lower value): 0.803 (active) | normalized growth (locus YLR133W, strain CKI1, stronger effect = lower value): 0.675 (active) | normalized growth (locus YLR403W, strain SFP1, stronger effect = lower value): 0.704 | normalized growth (locus YML070W, strain DAK1, stronger effect = lower value): 0.755 | normalized growth (locus YMR001C, strain CDC5, stronger effect = lower value): 0.966 | normalized growth (locus YMR205C, strain PFK2 (second series), stronger effect = lower value): 0.832 | normalized growth (locus YMR277W, strain FCP1, stronger effect = lower value): 0.965 | normalized growth (locus YNL006W, strain LST8, stronger effect = lower value): 0.99 | normalized growth (locus YNL020C, strain ARK1, stronger effect = lower value): 0.753 | normalized growth (locus YNL161W, strain CBK1, stronger effect = lower value): 0.982 | normalized growth (locus YNL183C, strain NPR1, stronger effect = lower value): 0.878 | normalized growth (locus YNL207W, strain RIO2, stronger effect = lower value): 0.965 | normalized growth (locus YNL222W, strain SSU72, stronger effect = lower value): 0.967 | normalized growth (locus YNL307C, strain MCK1 (second series), stronger effect = lower value): 0.708 | normalized growth (locus YOL078W, strain AVO1, stronger effect = lower value): 0.964 | normalized growth (locus YOL136C, strain PFK27, stronger effect = lower value): 0.739 | normalized growth (locus YOR061W, strain CKA2, stronger effect = lower value): 0.714 | normalized growth (locus YOR119C, strain RIO1, stronger effect = lower value): 0.928 | normalized growth (locus YOR231W, strain MKK1, stronger effect = lower value): 0.864 | normalized growth (locus YOR329C, strain SCD5, stronger effect = lower value): 0.978 | normalized growth (locus YPL031C, strain PHO85, stronger effect = lower value): 0.773 | normalized growth (locus YPL153C, strain RAD53, stronger effect = lower value): 0.868 | normalized growth (locus YPL204W, strain HRR25, stronger effect = lower value): 0.902 | normalized growth (locus YPL209C, strain IPL1, stronger effect = lower value): 0.958 | normalized growth (locus YPL256C, strain CLN2, stronger effect = lower value): 0.857 (active) | normalized growth (locus YPR025C, strain CCL1, stronger effect = lower value): 0.963 | normalized growth (locus YPR106W, strain ISR1, stronger effect = lower value): 0.971 | normalized growth (locus YPR111W, strain DBF20, stronger effect = lower value): 0.966 | normalized growth (strain NNK1, stronger effect = lower value): 0.971 | normalized growth (strain TSCII, stronger effect = lower value): 0.968
